Results on 20 compounds are retold here after PubChem BioAssay (EPA / NIEHS).

For orientation: AC50 means the midpoint of the concentration-response curve, whichever way the signal moves.

Read-out in assay [1]: Transforming growth factor beta 1 (TGFb1), TGFB1 (gene 7040)
In words: BSK_KF3CT_TGFb1: BioMAP Diversity Plus: KF3CT Assay for Transforming growth factor beta 1 (TGFb1) Biomarker Activity (AID 2283072). The following applies: primary human keratinocytes with fibroblasts; actives raise or lower the signal. In outline: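 KF3CT co-culture (keratinocytes + fibroblasts), 24 h exposure → TGF-b1 ELISA → bidirectional fit, DMSO = baseline. Parallel SRB total-protein staining (0.1% SRB, 10% TCA fixation, 560 nm) for cytotoxicity.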

Read-out in assay [2]: C-C motif chemokine 2 (Homo sapiens) (UniProt P13500)
In words: BSK_KF3CT_MCP1: BioMAP Diversity Plus: KF3CT Assay for Monocyte Chemoattractant Protein 1 (MCP1/CCL2) Biomarker Activity (AID 2283073). To be noted: primary human keratinocytes with fibroblasts; actives raise or lower the signal. The gist of the method:
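KF3CT skin co-culture (keratinocytes/foreskin fibroblasts), 24 h post-dose; MCP-1 by ELISA; gain/loss of signal fit bidirectionally vs DMSO baseline.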

Read-out in assay [3]: Matrix Metallopeptidase 9 (MMP9), MMP9 (gene 4318)
In words: BSK_KF3CT_MMP9: BioMAP Diversity Plus: KF3CT Assay for Matrix Metallopeptidase 9 (MMP9) Biomarker Activity (AID 2283074).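 As to AC50: MMP9 protein level quantified by ELISA in the co-culture.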 To be noted: primary human keratinocytes with fibroblasts; actives raise or lower the signal. In outline:
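Values come from bidirectional fitting relative to DMSO of MMP-9 levels, which were measured by ELISA. Measurements were taken 24 h after chemical dosing of a keratinocyte and foreskin fibroblast co-culture.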

Read-out in assay [4]: urokinase plasminogen activator (uPA), PLAU (gene 5328)
In words: BSK_KF3CT_uPA: BioMAP Diversity Plus: KF3CT Assay for urokinase plasminogen activator (uPA) Biomarker Activity (AID 2283075). To be noted: primary human keratinocytes with fibroblasts; actives raise or lower the signal. In outline:
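Values derive from bidirectional fitting against DMSO controls. Keratinocyte/foreskin fibroblast co-cultures received chemical; 24 h later uPA was detected by ELISA, with SRB total-protein staining in parallel wells for overt cytotoxicity.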

Read-out in a further assay: CD40, CD40 (gene 958)
In words: BSK_LPS_CD40: BioMAP Diversity Plus: LPS Assay for CD40 Biomarker Activity (AID 2283076). To be noted: primary human HUVEC with PBMC; actives raise or lower the signal. In outline: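 ELISA readout of CD40 in HUVEC/PBMC co-culture (BSK_LPS system), 24 h post-dosing; bidirectional curve fit, DMSO baseline; parallel SRB total-protein staining for cytotoxicity.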

Read-out in assay [5]: E-selectin (Homo sapiens) (UniProt P16581)
In words: BSK_LPS_Eselectin: BioMAP Diversity Plus: LPS Assay for Eselectin Biomarker Activity (AID 2283077). The following applies: primary human HUVEC with PBMC; actives raise or lower the signal. The gist of the method:
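ELISA readout of E-selectin, 24 h post-dose, HUVEC + PBMC co-culture (LPS system). Gain or loss of signal vs DMSO baseline, bidirectional fit.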

Read-out in assay [6]: Interleukin-8 (IL8), CXCL8 (gene 3576)
In words: BSK_LPS_IL8: BioMAP Diversity Plus: LPS Assay for Interleukin-8 (IL8) Biomarker Activity (AID 2283078). To be noted: primary human HUVEC with PBMC; actives raise or lower the signal. In outline: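 HUVEC + PBMC co-culture, LPS-activated; test chemicals dosed, IL-8 read by ELISA at 24 h. Bidirectional curve fit vs DMSO baseline (gain or loss of signal).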

Assay [7] can be described thus: BSK_LPS_SRB: Viability Assessment in the BioMAP Diversity Plus: LPS Assay (AID 2283079).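 Also: total protein by sulforhodamine B absorbance as a cytotoxicity measure; measured one day after compound addition; fitted in both directions against DMSO so loss or gain of signal counts.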 To be noted: primary human HUVEC with PBMC. The gist of the method:
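HUVEC + PBMC co-culture, LPS-stimulated; compound 24 h. 10% TCA fix, 0.1% SRB stain, A560. Bidirectional fit vs DMSO.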

Read-out in assay [8]: Interleukin-1 alpha (IL1a), IL1A (gene 3552)
In words: BSK_LPS_IL1a: BioMAP Diversity Plus: LPS Assay for Interleukin-1 alpha (IL1a) Biomarker Activity (AID 2283080). The following applies: primary human HUVEC with PBMC; actives raise or lower the signal. In outline: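 HUVEC/PBMC co-culture, LPS system; 24 h after dosing; IL-1a by ELISA; gain or loss of signal fitted bidirectionally vs DMSO baseline.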

Read-out in assay [9]: Monocyte Chemoattractant Protein-1 (MCP1), CCL2 (gene 6347)
In words: BSK_LPS_MCP1: BioMAP Diversity Plus: LPS Assay for Monocyte Chemoattractant Protein-1 (MCP1) Biomarker Activity (AID 2283081).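 As to AC50: secreted MCP-1 protein quantified by ELISA in culture supernatant.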 The following applies: primary human HUVEC with PBMC; actives raise or lower the signal. The gist of the method: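 ELISA read-out of MCP-1 after 24 h chemical dosing of a human umbilical vein endothelial cell/peripheral blood mononuclear cell co-culture stimulated with LPS. Gain or loss of signal fitted relative to DMSO controls.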

Where “and” joins values, the source holds several entries; their conditions need not be identical. Identical values can stand only once. More than one record can exist for a structure, and the calls need not agree. Calls of active or inactive are those of the source. The calls were made as follows: active = hit-call score of the fitted dose curve at least 0.9, where 1 is the maximum; inactive = score below 0.9.

Chain of E-selectin (Homo sapiens) (P16581 whole entry, looked up): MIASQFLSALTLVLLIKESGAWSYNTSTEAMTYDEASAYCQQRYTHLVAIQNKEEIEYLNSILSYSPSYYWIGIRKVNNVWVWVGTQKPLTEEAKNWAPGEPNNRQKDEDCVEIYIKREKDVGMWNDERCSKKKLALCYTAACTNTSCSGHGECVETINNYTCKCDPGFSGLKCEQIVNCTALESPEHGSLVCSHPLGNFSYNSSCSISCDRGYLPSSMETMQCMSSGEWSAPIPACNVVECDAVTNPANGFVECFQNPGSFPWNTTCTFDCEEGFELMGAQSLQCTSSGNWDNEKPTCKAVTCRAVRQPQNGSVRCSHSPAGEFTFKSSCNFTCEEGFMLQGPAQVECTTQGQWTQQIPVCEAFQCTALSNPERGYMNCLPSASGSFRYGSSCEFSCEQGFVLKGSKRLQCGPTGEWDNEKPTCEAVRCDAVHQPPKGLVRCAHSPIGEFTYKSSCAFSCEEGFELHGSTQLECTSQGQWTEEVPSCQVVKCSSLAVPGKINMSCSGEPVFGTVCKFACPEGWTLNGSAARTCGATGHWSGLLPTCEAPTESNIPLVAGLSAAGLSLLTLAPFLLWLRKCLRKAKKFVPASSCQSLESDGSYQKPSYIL

In the case of `CC(C)(C)C(O)(CCc1ccc(Cl)cc1)Cn1cncn1` (stereo unspecified), the outcome is “inactive” in assay [1]; “inactive” in [2]; “inactive” in assay [3]; “inactive” in assay [4]; “inactive” in the assay with CD40, CD40 (gene 958); “inactive” in assay [5]. The result in assay [6], in assay [7], in assay [8] and in assay [9] was inactive.
On to `CC(C)N(Cc1ccccc1)C(=O)C(C)(C)C`, for which the outcome in assay [1] was “inactive”; in assay [2], “inactive”; in assay [3] it was “inactive”; in [4], “inactive”; with CD40, CD40 (gene 958) it was “inactive”; in assay [5], “inactive”. In addition, the result in assay [6], in assay [7], in [8] and in assay [9] was inactive.
With `C=CCc1ccc2c(c1)OCO2`, the outcome in assay [1] is “inactive”; in assay [2] it was “inactive”; in assay [3], “inactive”; in assay [4] it was “inactive”; in the assay with CD40, CD40 (gene 958) it was “inactive”; in assay [5] it was “inactive”. Also, the outcome in assay [6], in [7], in assay [8] and in assay [9] was inactive.
Turning to `Cc1ccc(N)cc1`, the outcome in assay [1] was “inactive”; in assay [2], “inactive”; in assay [3], “inactive”; in assay [4] it was “inactive”; with CD40, CD40 (gene 958) it was “inactive”; in assay [5] it was “inactive”. The result in assay [6], in assay [7], in assay [8] and in [9] was inactive.
Take `O=P(OCCCl)(OCCCl)OCCCl`: the outcome is “inactive” in [1]; “inactive” in assay [2]; “inactive” in [3]; “inactive” in [4]; “inactive” with CD40, CD40 (gene 958); “inactive” in assay [5]. The result in assay [6], in assay [7], in [8] and in assay [9] was inactive.
On to `CCNS(=O)(=O)C(F)(F)C(F)(F)C(F)(F)C(F)(F)C(F)(F)C(F)(F)C(F)(F)C(F)(F)F`, for which the AC50 is 19.3 µM (active) in assay [1]; 47.8 µM (active) in assay [2]; 29.6 µM (active) and 40.2 µM (active) and 36.2 µM (active) in [3]; 50.5 µM (active) and 47.5 µM (active) in [4]; 46.1 µM (active) and 42.2 µM (active) in the assay with CD40, CD40 (gene 958); 30 µM (active) in assay [6]. Further, the AC50 in assay [7] was 44.2 µM (active) and 46 µM (active); in assay [9], 48.8 µM (active) and 51.7 µM (active). The outcome in [2] was “inactive”; in assay [4], “inactive”; with CD40, CD40 (gene 958) it was “inactive”; in [5], “inactive”; in assay [6] it was “inactive”; in assay [7], “inactive”. Besides, the result in [8] and in assay [9] was inactive.
For the compound `O=[N+]([O-])c1ccc(Oc2ccc(Cl)cc2Cl)cc1`, the result in assay [1], in [2], in [4], in [5], in assay [6] and in [7] was inactive. The AC50 is 8.09 µM (active) in [3]; 20 µM (active) with CD40, CD40 (gene 958); 27.2 µM (active) in [8]; 25.7 µM (active) in assay [9].
For `CCCSC(=O)N(CCC)CCC`, the outcome is “inactive” in assay [1]; “inactive” in assay [2]; “inactive” in assay [3]; “inactive” in assay [4]; “inactive” in the assay with CD40, CD40 (gene 958); “inactive” in assay [5]. In addition, the result in assay [6], in assay [7], in assay [8] and in assay [9] was inactive.
For `Cc1ccc(N=C=O)cc1N=C=O`, the outcome is “inactive” in [1]; “inactive” in assay [2]; “inactive” in [3]; “inactive” in assay [4]; “inactive” with CD40, CD40 (gene 958); “inactive” in assay [5]. Besides, the outcome in [6], in [7], in [8] and in assay [9] was inactive.
For `c1ccc(C2CO2)cc1` (stereo unspecified), the outcome in [1] is “inactive”; in [2], “inactive”; in [3] it was “inactive”; in assay [4], “inactive”; in the assay with CD40, CD40 (gene 958), “inactive”; in assay [5] it was “inactive”. The result in assay [6], in assay [7], in assay [8] and in [9] was inactive.
Regarding `Oc1ccccc1Cl`, the outcome in assay [1] is “inactive”; in [2] it was “inactive”; in assay [3], “inactive”; in assay [4], “inactive”; with CD40, CD40 (gene 958), “inactive”; in [5] it was “inactive”. Moreover, the outcome in assay [6], in assay [7], in assay [8] and in [9] was inactive.
As to `CCCCCCCCCCCCCN1CC(C)OC(C)C1` (stereo unspecified), the outcome was “inactive” in assay [1]; “inactive” in assay [2]; “inactive” in [3]; “inactive” in assay [4]; “inactive” with CD40, CD40 (gene 958); “inactive” in assay [5]. The result in assay [6], in assay [7], in [8] and in [9] was inactive.
`CC(C)(OOC(C)(C)c1ccccc1)c1ccccc1`: the outcome in [1], in assay [2], in assay [3] and in assay [4] was inactive. In addition, the AC50 with CD40, CD40 (gene 958) was 34.6 µM (active); in assay [5] it was 34 µM (active); in assay [6] it was 30.1 µM (active); in assay [7] it was 36.8 µM (active); in assay [8], 29.2 µM (active); in assay [9], 30.4 µM (active).
As for `OCCCBr`, the outcome in assay [1] is “inactive”; in assay [2], “inactive”; in assay [3] it was “inactive”; in [4], “inactive”; with CD40, CD40 (gene 958), “inactive”; in assay [5] it was “inactive”. Further, the result in assay [6], in assay [7], in assay [8] and in [9] was inactive.
With `Oc1ccc2ccc3cccc4ccc1c2c34`, the AC50 in assay [1] is 31.7 µM (active); in assay [3], 15.3 µM (active); in the assay with CD40, CD40 (gene 958), 20 µM (active); in assay [5] it was 31.4 µM (active); in assay [6], 30.5 µM (active); in [7], 32 µM (active). The figures for the AC50 in assay [8] and in [9] were 29.2 µM (active) and 29.7 µM (active), respectively. The outcome in assay [2] and in assay [4] was inactive.
As to `CC(O)CCO` (stereo unspecified), the outcome in assay [1] is “inactive”; in [2], “inactive”; in assay [3], “inactive”; in [4], “inactive”; with CD40, CD40 (gene 958) it was “inactive”; in [5], “inactive”. For the same compound, the result in assay [6], in [7], in assay [8] and in assay [9] was inactive.
Turning to `Nc1ccc(Cl)cc1N`, the outcome in [1] is “inactive”; in assay [2], “inactive”; in assay [4] it was “inactive”; with CD40, CD40 (gene 958) it was “inactive”; in assay [6] it was “inactive”; in [7], “inactive”. Moreover, the outcome in assay [8] and in [9] was inactive. Further, the results for the AC50 in assay [3] and in [5] were 8.99 µM (active) and 4.45 µM (active), respectively.
For the compound `CO[C@@H]1[C@H](OC(=O)NC(=O)CCl)CC[C@]2(CO2)[C@H]1[C@@]1(C)O[C@@H]1CC=C(C)C`, the result in [1], in assay [2], in assay [4], in assay [6], in assay [7] and in assay [9] was inactive. Moreover, the AC50 is 6.36 µM (active) in assay [3]; 3.77 µM (active) with CD40, CD40 (gene 958); 9.98 µM (active) in [5]; 6.19 µM (active) in assay [8].
For the compound `C1=Cc2cccc3cccc1c23`, the outcome in assay [1] is “inactive”; in assay [2], “inactive”; in assay [3] it was “inactive”; in assay [4], “inactive”; in the assay with CD40, CD40 (gene 958), “inactive”; in assay [5], “inactive”. Besides, the outcome in assay [6], in assay [7], in assay [8] and in assay [9] was inactive.
For `c1ccc(NNc2ccccc2)cc1`, the outcome in assay [1] was “inactive”; in assay [2] it was “inactive”; in [3], “inactive”; in assay [4] it was “inactive”; with CD40, CD40 (gene 958), “inactive”; in assay [5] it was “inactive”. The outcome in assay [6], in [7], in [8] and in assay [9] was inactive.
